Data as given in PubChem BioAssay AID588511 (Johns Hopkins Ion Channel Center, 2011).
The whole screen tested about 310,000 compounds, of which about 3,600 (1.2%) were called active.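 The calls were made as follows: active = ratio plate-corrected score three or more library SD toward inhibition, starting fluorescence score within five deviations; inactive = the rest.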 The list comes from a sample in which actives are over-represented; it also holds similar structures and randomly drawn compounds.

The molecules below were run against Anoctamin-1 (Mus musculus) (UniProt Q8BHY3) (assay: blockers of mouse ANO1 Ca-activated Cl channel – cell-based, HTS, primary screen (AID 588511;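 as to normalized B-score (activity score, 25-100; higher = stronger inhibition): score derived from kinetic fluorescence span divided by baseline fluorescence per well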)). Conditions: HEK293 TMEM16A/YFP iodide influx fluorescence, ionomycin; at 10 µM.
Sequence of Anoctamin-1 (Mus musculus) (Q8BHY3 whole entry, looked up): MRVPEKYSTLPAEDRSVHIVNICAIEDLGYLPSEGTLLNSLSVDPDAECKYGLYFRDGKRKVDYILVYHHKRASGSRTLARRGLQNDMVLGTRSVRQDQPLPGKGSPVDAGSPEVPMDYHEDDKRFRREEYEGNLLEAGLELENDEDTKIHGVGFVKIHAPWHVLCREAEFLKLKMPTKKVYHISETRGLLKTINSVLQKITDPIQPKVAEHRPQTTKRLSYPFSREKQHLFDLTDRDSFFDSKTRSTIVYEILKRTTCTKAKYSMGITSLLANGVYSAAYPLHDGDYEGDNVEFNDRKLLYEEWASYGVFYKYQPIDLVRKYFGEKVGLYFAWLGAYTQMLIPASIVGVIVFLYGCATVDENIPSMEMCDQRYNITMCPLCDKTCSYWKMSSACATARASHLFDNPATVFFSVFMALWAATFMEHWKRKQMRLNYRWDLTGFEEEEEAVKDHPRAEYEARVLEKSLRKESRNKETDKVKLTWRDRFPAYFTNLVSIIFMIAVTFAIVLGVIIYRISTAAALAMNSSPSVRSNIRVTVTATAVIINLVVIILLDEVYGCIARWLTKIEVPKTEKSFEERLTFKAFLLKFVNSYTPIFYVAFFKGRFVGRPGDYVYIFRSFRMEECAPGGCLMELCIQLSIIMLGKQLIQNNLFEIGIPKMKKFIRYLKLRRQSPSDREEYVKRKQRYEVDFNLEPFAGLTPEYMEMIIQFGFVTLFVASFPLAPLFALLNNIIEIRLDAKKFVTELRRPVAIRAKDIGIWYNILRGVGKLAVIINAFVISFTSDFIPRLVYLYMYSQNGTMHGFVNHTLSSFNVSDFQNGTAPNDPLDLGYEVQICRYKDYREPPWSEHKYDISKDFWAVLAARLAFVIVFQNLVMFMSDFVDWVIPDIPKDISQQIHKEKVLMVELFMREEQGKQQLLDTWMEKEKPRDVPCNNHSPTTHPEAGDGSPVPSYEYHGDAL

Structure (SMILES) | normalized B-score (activity score, 25-100; higher = stronger inhibition)
CCOC(=O)c1oc2ccccc2c1NC(=O)c1cccs1 | 25 (active)
CCOC(=O)[C@H]1[C@H]2COc3ccc(Cl)cc3[C@@H]2N2C(=O)c3cc(C)ccc3NC(=O)[C@@]12C | inactive
O=C(CC(O)(C(F)(F)F)C(F)(F)F)Nc1ccc(Cl)c(Cl)c1 | 100 (active)
Cc1cnc(NC(=O)c2ccccn2)s1 | inactive
CN(C)c1ccc(-c2nnc(-c3cccnc3)o2)cc1 | inactive
Cc1ccc(NC(=O)C(C)c2cccc(C(=O)c3ccccc3)c2)cc1 (centres undefined) | 100 (active)
OC(c1ccccc1)C(CN1CCOCC1)c1ccccc1 (centres undefined) | inactive
O=C(NCCCN1CCCC1=O)C(=O)NCC1OCCN1S(=O)(=O)c1ccc(Br)cc1 (centres undefined) | inactive
CN(Cc1ccccc1)C(=O)CCc1ccccc1 | inactive
Cc1[nH]n(-c2cccc(Cl)c2)c(=O)c1-c1ccc(Cl)cc1 | 25 (active)
Cc1ccc(NC(=O)C2CC2c2ccccc2)cc1 (centres undefined) | inactive
Cc1ccc(CN(N=Nc2nonc2N)c2nonc2N)c(C)c1 | 25 (active)
CCc1ccc[n+](-c2nc([O-])sc2C=O)c1 | inactive
CC1=C(C(=O)NC2CC(C)(C)Cc3c2cnn3-c2ccc(C)cc2)OCCO1 (centres undefined) | inactive
Cc1ccccc1Cn1c(=O)[nH]c2ccccc21 | inactive
Cc1ccc(C)n1-c1ccncc1 | inactive
Cc1ccc(N2C(=O)S/C(=C/c3cn(C)c4ccccc34)C2=O)cc1 | 25 (active)
COc1cc(C(C(=O)NC2CCCC2)N(C(=O)c2ccco2)c2ccccc2C(C)=O)cc(OC)c1OC (centres undefined) | inactive
CN(CC(=O)NCCc1ccccc1)S(=O)(=O)c1cnc[nH]1 | inactive
O=C1CCC(=O)N(O)CCCCCNC(=O)CCC(=O)N(O)CCCCCNC(=O)CCC(=O)N(O)CCCCCN1 | inactive
CC1CCN(S(=O)(=O)c2ccc3ncn(CC(=O)N(C)C4CCCCC4)c(=O)c3c2)CC1 | inactive
CC1Cc2ccccc2N1S(=O)(=O)c1c(N)n(C)c(=O)n(C)c1=O (centres undefined) | inactive
CCCOc1ccccc1C1CC(=O)Nc2cc3c(cc21)OCO3 (centres undefined) | 25 (active)
CSCCC(C(=O)NC1=NCCS1)N1C(=O)c2ccccc2C1=O (centres undefined) | inactive
Nc1nnc2c(C(F)(F)F)nc3ccccc3n12 | inactive
Nc1nnc(SCC(=O)OCc2ccc(Cl)c(Cl)c2)s1 | inactive

Structure (SMILES) | normalized B-score (activity score, 25-100; higher = stronger inhibition)
Cn1cncc1COC(=O)c1ccc(Cl)cc1 | inactive
CCCc1ccc(OCC(=O)NNC(=S)NC(=O)c2ccco2)cc1 | inactive
CCOC(=O)C1Nc2ccc(C(F)(F)F)cc2C2C=CCC12 (centres undefined) | inactive
CC(C(=O)NC1CCS(=O)(=O)C1)N1C(=O)/C(=C/c2ccc(Cl)cc2)SC1=S (centres undefined) | inactive
Cc1ccc(-c2noc(CSc3nnc(-c4cccs4)n3C)n2)cc1 | inactive
COc1ccc(C(=O)Nc2cc(C)c(NC(=O)c3ccccc3OC)cn2)cc1 | inactive
CCN(CC)S(=O)(=O)c1ccc(N(C)Cc2cccc(OC)c2OC)nc1 | 25 (active)
Cc1ccc(OCc2cc(C(=O)N(C)CCc3ccccc3)no2)cc1C | inactive
Cn1nnnc1SCC(=O)Nc1nc2ccccc2s1 | inactive
O=C(O)c1ccc(-n2nc(-c3ccccc3)c3ccccc3c2=O)cc1 | inactive
O=c1[nH]c(SCc2ccccc2)nnc1-c1ccccc1 | inactive
Cc1ccc(NC(=O)CN2C(=O)NC(C)(c3ccc(Cl)cc3)C2=O)c(Br)c1 (centres undefined) | inactive
COCc1c(C(=O)OCc2c(C)noc2C)oc2ccccc12 | inactive
O=C(CNC(=O)c1ccccc1)Oc1ccc([N+](=O)[O-])cc1 | inactive
Cc1c(C(=O)OC(C)C)sc(NC(=O)c2cccnc2)c1C#N | 100 (active)
c1ccc(-c2cc3c(NCC4COc5ccccc5O4)ncnc3s2)cc1 (centres undefined) | 100 (active)
CO[C@@H]1[C@@H](OC(N)=O)[C@@H](O)C(Oc2ccc3c(O)c(NC(=O)c4ccc(O)c(CC=C(C)C)c4)c(=O)oc3c2C)OC1(C)C (some centres undefined) | inactive
COc1ccc(CNc2nnnn2C)cc1 | 25 (active)
CC(=O)N1CCc2cc(S(=O)(=O)NC3CCCCC3)ccc21 | inactive
COc1ccc(NC(=O)C2CCN(S(=O)(=O)c3ccc4[nH]c(=O)oc4c3)CC2)c(OC)c1 | inactive
CCOC(=O)N1CCN(Cc2nc3cc(NC(C)=O)ccc3n2C)CC1 | inactive
CC1CCN(C(=O)CN(c2ccc(Oc3ccccc3)cc2)S(C)(=O)=O)CC1 | inactive
CCOC(=O)c1cc(NC(=O)c2cccnc2)ccn1 | inactive
CN(c1ccccc1)S(=O)(=O)c1ccc(Cl)c(C(=O)OCC(N)=O)c1 | inactive
COc1ccc(NS(=O)(=O)c2ccc(C)c(C(=O)NNC(=O)c3csc(N4CCOCC4)n3)c2)cc1 | inactive
COc1cc(Cl)c(C)cc1NC(=O)CSc1nnc(-c2cccnc2)n1Cc1ccco1 | inactive

Structure (SMILES) | normalized B-score (activity score, 25-100; higher = stronger inhibition)
CC(=O)N1c2ccc(S(=O)(=O)N3CCCC(C(=O)Nc4cccc(Cl)c4)C3)cc2CC1C (centres undefined) | inactive
COc1ccc(C(C#N)N2N=C(C)CC2(C)C)cc1 (centres undefined) | inactive
O=C(Cc1cccs1)NCc1cccc(C(F)(F)F)c1 | inactive
Nc1nc(SCC(=O)Nc2cc(C(F)(F)F)ccc2Cl)[nH]c(=O)c1NC(=O)c1ccco1 | inactive
Cc1ccc(F)cc1NC(=O)Cc1nn(C)c(=O)c2ccccc12 | 100 (active)
Clc1ccc(-c2nc3ccccn3c2CN2CCSCC2)cc1 | inactive
CC1Cc2ccccc2N1C(=O)CSc1nnc(C2CC2)n1C (centres undefined) | inactive
Cc1ccc(-c2nnc(CN3CCN(C)CC3)o2)cc1 | inactive
COc1ccc(/C=C2/SC(=O)N(CCCCCC(=O)Nc3ccccc3C(=O)O)C2=S)cc1 | 100 (active)
CCOC(=O)c1cccc(NC(=O)CCc2c(C)nc3ncnn3c2C)c1 | inactive
S=C(NCC1CCCO1)N1CCN(c2ccc(Cl)c(Cl)c2)CC1 (centres undefined) | 100 (active)
CO/N=C/CC(=O)c1ccc(OC)cc1 | inactive
Cc1cc(=O)oc2cc(OCC3CC(c4ccccc4Cl)=NO3)ccc12 (centres undefined) | inactive
O=C(CCCN1C(=O)/C(=C\c2ccccc2)SC1=S)Nc1ccccc1O | inactive
CCOc1ncccc1C(=O)N(C)CC(=O)Nc1ccc(F)cc1 | inactive
O=C(C1CCN(S(=O)(=O)c2ccc(Br)s2)CC1)N1CCN(c2ccccc2)CC1 | inactive
CC(=O)c1cc(CN2CCC(C(=O)Nc3cccc(-c4cscn4)c3)CC2)cs1 | 25 (active)
CN(C(=O)COC(=O)c1ccc(Br)o1)c1c(N)n(Cc2ccccc2)c(=O)[nH]c1=O | inactive
CCC(=O)c1ccc(OCC(=O)Nc2ccc3nc(C)sc3c2)cc1 | inactive
CSc1ncccc1C(=O)OCc1ccc(Br)cc1 | inactive
COCCn1c(=O)[nH]c(=O)c2cc(C(=O)c3cc(OC)ccc3O)cnc21 | inactive
Cc1cc(C)c(-c2c(O)c3ccccc3n(C)c2=O)c(C)c1 | inactive
O=C(c1ccc(CSc2ccccc2)cc1)N1CCCCCC1 | inactive
CC(C)Nc1nc(N(c2ccccc2)c2ccccc2)nc(-n2ccnc2)n1 | inactive
Cc1ccc(SCC(=O)Nc2ccc3c(c2)OCCO3)cc1 | inactive
Cc1ccccc1NC(=O)CNc1ccccc1N1CCCCC1 | inactive

Structure (SMILES) | normalized B-score (activity score, 25-100; higher = stronger inhibition)
CCC(C(=O)NCc1cccnc1)n1nc(C)c2sc3ccccc3c2c1=O (centres undefined) | inactive
COC(C[C@@H]1O[C@@H]1C(=O)[C@H](C)OCc1ccccc1)OC | inactive
COc1ccc(CN2CCNC(=O)C2CC(=O)N(C)Cc2ccccn2)cc1OC (centres undefined) | inactive
Cc1cc(C)n(CC(=O)Nc2ccc([N+](=O)[O-])cc2)n1 | inactive
Cc1ccc(-n2c(SCC(=O)NCCC3=CCCCC3)nc3n[nH]c(C)c3c2=N)cc1Cl | inactive
Cn1ccnc1-c1nnn(-c2ccc(F)cc2)n1 | inactive
COC(=O)CCSc1cc([N+](=O)[O-])cc2c1c(C1OCCS1)nn2-c1ccccc1 (centres undefined) | inactive
CC(C)(C)C1CCC(C(=O)Nc2cccnc2)CC1 (centres undefined) | inactive
CC(=O)N/N=C(\C)c1ccc(Br)cc1Br | inactive
O=C(Nc1ccccc1N1CCN(C(=O)c2ccccc2)CC1)c1ccco1 | inactive
O=C(NCCc1ccccc1)c1ccc2c(c1)N(Cc1ccccc1)CCS2 | inactive
Cc1ccccc1-n1nnnc1SCCCC(=O)c1ccc(F)cc1 | 100 (active)
COc1ccc(NCc2nnc(SCc3ccccc3)n2-c2ccc(OC)cc2)cc1 | inactive
Cc1ccc(CN2CCN(Cc3ccc(OCCO)cc3)CC2CCO)o1 (centres undefined) | inactive
CC(NC(=O)CN1CCN(Cc2ccc(Cl)cc2)C1=O)c1ccc2c(c1)OCCO2 (centres undefined) | inactive
CCCc1cc(=O)[nH]c(SCC(=O)c2c(N)n(CC(C)C)c(=O)n(C)c2=O)n1 | inactive
CSc1ccc(C(=O)C2CCCN(C(=O)c3ccc(C)nc3)C2)cc1 (centres undefined) | inactive
O=C(NC(=S)Nc1ncccn1)c1ccccc1Br | inactive
COc1cccc(NC(=O)c2ccc(S(=O)(=O)N(C)C)cc2)c1 | inactive
Clc1ccc(-c2nnc(SCc3nc4ccccc4s3)o2)cc1 | inactive
CC1CCN(C(=O)c2ccc(CSc3ccc(Cl)cc3)cc2)CC1 | 25 (active)
Cc1ccc(-n2[nH]c(C)c(/C=N/N3C(=O)c4cccc5cccc(c45)C3=O)c2=O)cc1 | 100 (active)
CC(C)(C)c1cc(NC(=O)NN2CCOCC2)nn1-c1c(Cl)cc(Cl)cc1Cl | inactive
COC(=O)c1ccc(NC(=O)c2ccccc2NS(=O)(=O)c2ccccc2)cc1 | 100 (active)
COc1ccc(OCCCn2cccc2/C=C2/C(=N)N3OC(C)=CC3=NC2=O)cc1 | 25 (active)
N#Cc1c(-c2ccc(F)cc2)nc(-c2ccccc2)[nH]c1=O | inactive
